{"source": "the supplement of paper PMC9023506", "note": "Counter-ions that a name gives are not always drawn.", "data": [{"tested_on": "Danio rerio larvae (5 dpf)", "assay": "optomotor response to blue moving lines, difference vs DMSO (percentage points (treated minus DMSO)); higher = more of the behaviour than the DMSO vehicle control", "details": "10 µM; exposure time: 3 h pre-incubation + 3 h imaging", "procedure": "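5-dpf wild-type zebrafish larvae were imaged in 96-well plates. They were treated with 190 Tocris FDA-approved drugs at 10 µM (1 µl/ml DMSO) for 3 h before and 3 h during imaging at 28.5 °C, 48 larvae per drug. Automated image analysis gave % time moving and optomotor responses. Values are drug group mean minus DMSO vehicle mean (n=844), in percentage points, for 10 behaviours.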", "values": [{"smiles": "O=c1[nH]c2ccccc2n1C1CCN(CCCC(c2ccc(F)cc2)c2ccc(F)cc2)CC1", "note": "[Pimozide]", "optomotor response to blue moving lines": -7.76}, {"smiles": "CCN(C)C(=O)Oc1cccc([C@H](C)N(C)C)c1", "note": "[Rivastigmine tartrate]", "optomotor response to blue moving lines": 1.1}, {"smiles": "CC(C)C[C@H]1C(=O)N2CCC[C@H]2[C@]2(O)O[C@](NC(=O)[C@@H]3C=C4c5cccc6[nH]c(Br)c(c56)C[C@H]4N(C)C3)(C(C)C)C(=O)N12", "note": "[Bromocriptine mesylate]", "optomotor response to blue moving lines": -29.3}, {"smiles": "CN1C[C@H](C(=O)N[C@]2(C)O[C@@]3(O)[C@@H]4CCCN4C(=O)[C@H](Cc4ccccc4)N3C2=O)C[C@@H]2c3cccc4[nH]cc(c34)C[C@H]21", "note": "[Dihydroergotamine mesylate]", "optomotor response to blue moving lines": 12.8}, {"smiles": "Cc1cccc([C@H](C)c2c[nH]cn2)c1C", "note": "[Dexmedetomidine hydrochloride]", "optomotor response to blue moving lines": -12.4}, {"smiles": "N[C@@H]1C[C@H]1c1ccccc1", "note": "[Tranylcypromine hydrochloride]", "optomotor response to blue moving lines": 13.5}, {"smiles": "C=CCN1C[C@H](C(=O)N(CCCN(C)C)C(=O)NCC)C[C@@H]2c3cccc4[nH]cc(c34)C[C@H]21", "note": "[Cabergoline]", "optomotor response to blue moving lines": -0.85}, {"smiles": "COc1cc2c(cc1OC)C1CC(=O)C(CC(C)C)CN1CC2", "note": "(configuration not stated) [Tetrabenazine]", "optomotor response to blue moving lines": -7.81}, {"smiles": "C=C1C[C@@H]2[C@H](CC[C@]3(C)C(=O)CC[C@@H]23)[C@@]2(C)C=CC(=O)C=C12", "note": "[Exemestane]", "optomotor response to blue moving lines": -2.19}, {"smiles": "CC(O)(CS(=O)(=O)c1ccc(F)cc1)C(=O)Nc1ccc(C#N)c(C(F)(F)F)c1", "note": "(configuration not stated) [Bicalutamide]", "optomotor response to blue moving lines": -16.6}, {"smiles": "CC[C@@H](C(N)=O)N1CCCC1=O", "note": "[Levetiracetam]", "optomotor response to blue moving lines": 6.19}, {"smiles": "COc1ccc(C(CN(C)C)C2(O)CCCCC2)cc1", "note": "(configuration not stated) [Venlafaxine hydrochloride]", "optomotor response to blue moving lines": 3.9}]}]}
